Data as given in PMC4336329 (PLoS ONE, 2015).
Screen size: about 310,000 compounds; about 14,000 (4.5%) showed an effect of 50% or more. The effect is printed as a negative number. Many of the other results were omitted from the sample, so strong results are more common in it than they were.

target: human ether-à-go-go-related gene (hERG) potassium channel (human, UniProt Q12809); assay: primary screen, population patch clamp on CHO cells stably expressing hERG; higher = less effect of the substance
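Further: peak tail current of the secondary pulse compared with the same well before compound.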

Chain of human ether-à-go-go-related gene (hERG) potassium channel (Q12809 whole entry, looked up): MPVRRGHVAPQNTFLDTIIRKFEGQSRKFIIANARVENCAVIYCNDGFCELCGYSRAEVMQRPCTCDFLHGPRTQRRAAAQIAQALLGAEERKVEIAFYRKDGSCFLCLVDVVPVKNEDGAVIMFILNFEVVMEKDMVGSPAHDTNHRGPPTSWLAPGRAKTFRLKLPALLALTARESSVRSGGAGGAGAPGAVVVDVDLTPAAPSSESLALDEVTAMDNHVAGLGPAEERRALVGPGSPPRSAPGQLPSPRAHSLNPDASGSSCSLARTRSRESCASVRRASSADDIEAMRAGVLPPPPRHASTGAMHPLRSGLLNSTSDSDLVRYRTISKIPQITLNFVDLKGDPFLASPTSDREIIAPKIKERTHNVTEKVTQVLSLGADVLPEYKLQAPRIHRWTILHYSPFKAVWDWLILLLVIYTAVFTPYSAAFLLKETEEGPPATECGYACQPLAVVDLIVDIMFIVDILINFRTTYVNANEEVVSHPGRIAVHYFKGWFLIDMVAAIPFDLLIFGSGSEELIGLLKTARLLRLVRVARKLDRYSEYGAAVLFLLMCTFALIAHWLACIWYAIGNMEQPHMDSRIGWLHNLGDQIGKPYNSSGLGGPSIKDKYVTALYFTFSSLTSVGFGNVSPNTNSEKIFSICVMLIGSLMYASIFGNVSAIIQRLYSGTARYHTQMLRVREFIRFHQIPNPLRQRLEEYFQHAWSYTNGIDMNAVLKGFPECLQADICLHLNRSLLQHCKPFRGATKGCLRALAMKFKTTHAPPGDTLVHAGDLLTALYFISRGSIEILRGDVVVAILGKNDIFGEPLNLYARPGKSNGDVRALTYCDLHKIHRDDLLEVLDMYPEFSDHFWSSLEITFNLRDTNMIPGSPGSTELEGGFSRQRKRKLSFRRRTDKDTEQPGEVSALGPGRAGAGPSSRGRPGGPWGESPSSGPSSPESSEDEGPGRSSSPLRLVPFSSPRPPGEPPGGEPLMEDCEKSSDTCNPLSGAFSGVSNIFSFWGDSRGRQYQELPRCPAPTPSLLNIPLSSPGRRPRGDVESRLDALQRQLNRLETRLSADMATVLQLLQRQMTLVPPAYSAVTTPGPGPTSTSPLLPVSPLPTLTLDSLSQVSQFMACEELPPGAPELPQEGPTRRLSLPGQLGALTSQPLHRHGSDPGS

| SMILES | hERG current change (%, negative = inhibition) at 10uM |
| --- | --- |
| Cc1ccc(C(=O)O)cc1S(=O)(=O)N1CCC(C(=O)O)CC1 | -4.77% |
| COCC1CCCN(Cc2nc(-c3ccc4c(c3)OCO4)no2)C1 (centres unmarked) | -5.71% |
| COc1ccc(-c2nnc(NC(=O)c3ccc(S(=O)(=O)N4CCCc5ccccc54)cc3)o2)cc1 | 0.175% |
| COC(=O)[C@@H]1CCCN1C(=O)CCc1nnc(C2CCCCC2)o1 | 6.94% |
| Cc1cccc(NC(=O)c2cc([N+](=O)[O-])ccc2N2CCN(C)CC2)c1 | -61.9% |
| O=C(CNS(=O)(=O)c1ccc(Br)s1)N1CCN(c2ccc(F)cc2)CC1 | -25.2% |
| O=C(Nc1cccc(-c2ccc(N3CCOCC3)nn2)c1)c1ccccc1 | -30.8% |
| Cc1ccccc1OCC(=O)N/N=C/c1c(C)nn(-c2ccccc2)c1Cl | 1.74% |
| O=C(CNS(=O)(=O)c1ccc(F)cc1)N1CCN(c2ccccc2)CC1 | -11.7% |
| COc1ccc(C(=O)c2nccc3cc(OC)c(OC)cc23)cc1OC | 6.21% |
| COc1cccc(CNC(=O)C2CCN(c3cnccn3)CC2)c1 | -12.4% |
| O=S(=O)(Cc1ccccc1)NCC1CCCN(Cc2ccc3nonc3c2)C1 (centres unmarked) | -51.2% |
| CCOC(=O)CC(=O)Nc1c(C)cc(C)cc1C | 4.74% |
| S=c1[nH]nc(CSCCOc2ccccc2)o1 | 8.24% |
| O=C(NCC1CC1)[C@@H]1C[C@H]1[C@@H](NP(=O)(c1ccccc1)c1ccccc1)c1ccccc1 | -13.9% |
| O=C1CCCN1CCCNc1ncnc2sccc12 | 3.29% |
| COC(=O)c1nn(-c2c(C)n(C)n(-c3ccccc3)c2=O)cc1O | 5.84% |
| COc1cccc(CNCc2cccnc2)c1OCc1ccccc1.Cl | 19.3% |
| O=C(NCC(c1ccco1)N1CCc2ccccc21)c1ccccc1Cl (centres unmarked) | -60.2% |
| Cc1ccc(CS(=O)(=O)Cc2ccc(C(=O)NCCCN3CCOCC3)o2)cc1 | 6.75% |
| CC(NCC#Cc1ccccc1)C(O)c1ccccc1.Cl (centres unmarked) | -1.67% |
| Cc1cc(Cn2nc(-c3ccccc3)cc2C(=O)NCC2CC2)on1 | 9.32% |

| SMILES | hERG current change (%, negative = inhibition) at 10uM |
| --- | --- |
| COc1cccc(CNCCc2ccc3c(c2)OCO3)c1OC.O=C(O)C(=O)O | -15.5% |
| O=C(NCc1ccccc1)C1=C[C@H](C2CCCCC2)C[C@H](OCCCCO)O1 | -3.07% |
| COc1ccc(OC)c(S(=O)(=O)N2CCN(C(=O)c3cc(C4CC4)nn3-c3ccccc3)CC2)c1 | -11.1% |
| NC(=O)CSc1nnc(-c2ccc(S(=O)(=O)N3CCCCC3)cc2)n1-c1ccccc1 | -14.2% |
| Cc1ccc(C(=O)c2cc([N+](=O)[O-])ccc2N2CCOCC2)cc1C | -17% |
| CC(C)CCN1CCN(CC#Cc2ccccc2)CC1CCO (centres unmarked) | -49.9% |
| Clc1ccccc1OCCN1CCCCC1 | -16.2% |
| CC(=O)c1cc2c(cc1N(C(=O)Cn1nnc3ccccc31)C(C(=O)NCCC(C)C)c1cccnc1)OCO2 (centres unmarked) | 8.92% |
| COC(CNc1nc(SC)nc2sc3c(c12)CCN(C)C3)OC | -52.5% |
| Cc1ccc(NC(=O)CSc2nc(=O)n(CCN(C)C)c3c2CCCC3)cc1Cl | -59.8% |
| O=C(O)CC(NC(=O)OCc1ccccc1)c1ccc(Br)cc1 (centres unmarked) | 20.2% |
| Cc1nn(CCCC(=O)Nc2ccccn2)c(C)c1[N+](=O)[O-] | 18.3% |
| CN1CCN(c2ccc(NC(=O)c3ccc(Br)o3)cc2)CC1 | -16.2% |
| COc1cccc(-c2nnc3n2N=C(c2cccc(Br)c2)CS3)c1 | 6.32% |
| CCOc1ccc(-n2c(-c3ccc(Cl)cc3)c[n+]3c2SCC3)cc1.[Br-] | -80.9% |
| CCOC(=O)C1CCN(S(=O)(=O)c2ccc3c(c2)N(C(C)=O)CCO3)CC1 | -67.2% |
| O=c1c2ccccc2nc(SCc2ccccc2)n1CC1CCCO1 (centres unmarked) | -6.67% |
| CCn1cc(C(=O)OCC(=O)OC2CC(C)CCC2C(C)C)c(=O)c2ccc(C)nc21 (centres unmarked) | -51.8% |
| CN(C)CCCNC(=O)CC(c1ccc(F)cc1)c1ccco1 (centres unmarked) | -37.3% |
| CCN(CC)CCCNC(=O)c1ccc(OCC(=O)Nc2ccccc2C(F)(F)F)c(OC)c1 | -70.5% |
| Cc1ccc2nc(-c3ccc(N4C(=NC(=O)CCC(=O)O)SC5CS(=O)(=O)CC54)cc3)sc2c1 (centres unmarked) | -19.3% |
| CCN(CC(=O)Nc1ccc2c(c1)OCCO2)C(=O)CC(NC(C)=O)c1ccccc1 (centres unmarked) | 18.7% |
